Where “and” joins values, the source holds several entries; their conditions need not be identical. Equal values may be shown once. The whole screen tested about 350,000 compounds, of which about 5,500 (1.6%) were called active.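 Rule for the calls: active = significant combined selectivity score with lowered wild-type GFP, culture density cut under 30%, mutant RFP and density less affected; inactive = any of these conditions unmet.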 What follows is part of a selection rich in actives, with near analogues and random picks from the rest.

The nature of this test: reduced GFP signal of wild-type E. coli, primary screen, bacterial rRNA inhibitor project, GFP/RFP fluorescence, OD600, single point (AID 720706). The note with it: E. coli WT GFP vs humanized-ribosome RFP mutants, 24 h; GFP signal change (wild-type ribosome): stronger effect = lower value, DMSO median 0, no signal -100; OD600 change: measured here: OD600 growth, DMSO median 0, no signal -100; RFP signal change: measured here: RFP humanized mutant strains, DMSO median 0, no signal -100, concentration not given here.
Regarding `C[C@H]1CN([C@@H](C)CO)C(=O)Cc2cc(NC(=O)NC3CCCCC3)ccc2O[C@@H]1CN(C)Cc1ccc(Oc2ccccc2)cc1`, the GFP signal change (wild-type ribosome) was 1.65% (inactive), the OD600 change was 0.966% and the RFP signal change worked out at -0.931%.
Turning to `CCOC(=O)C(=Cc1ccccc1OC)C(=O)OCC`, the GFP signal change (wild-type ribosome) was -1.94% (inactive), the OD600 change came out at -6.41% and the RFP signal change was -3.6%.
Consider `O=C(Nc1ccc(N2CCN(C(=O)c3ccccc3)CC2)c(Cl)c1)c1ncn[nH]1`, for which the GFP signal change (wild-type ribosome) was -24.4% (active), the OD600 change was -14.7% and the RFP signal change is 0.07%.
`CCOc1ccccc1N1CCN(C(=O)c2ccc3[nH]c(C)c(C)c3c2)CC1`: the GFP signal change (wild-type ribosome) was -34.6% (active), the OD600 change was -17.6% and the RFP signal change turned out to be 7.07%.
For the compound `CCCNC(=O)N1CC(=O)N2[C@@H](CO)[C@H](c3ccc(-c4ccc(C)cc4)cc3)[C@@H]2C1`, the GFP signal change (wild-type ribosome) was 2.33% (inactive), the OD600 change is 1.16% and the RFP signal change is -7.67%.
As to `COCCNc1cc(-c2ccccc2)nc2cc(-c3cccc(F)c3)nn12`, the GFP signal change (wild-type ribosome) is -14.8% (active), the OD600 change was 8.3% and the RFP signal change worked out at -4.74%.
Take `Cc1cc(C)n(S(=O)(=O)c2cccc([N+](=O)[O-])c2)n1`: the GFP signal change (wild-type ribosome) was 5.54% (inactive), the OD600 change stood at 9.05% and the RFP signal change is 1.61%.
For `Cc1ccc(NC(=S)NC(NC(=O)Cc2cccc3ccccc23)C(Cl)(Cl)Cl)cc1` (stereo not drawn), the GFP signal change (wild-type ribosome) was 2.41% (inactive), the OD600 change was 7.34% and the RFP signal change is 6.73%.
As for `COc1ccc(NC(=O)CN(C)S(=O)(=O)c2ccccc2)cc1OC`, the GFP signal change (wild-type ribosome) is -21.4% (active), the OD600 change is -15.8% and the RFP signal change was 5.68%.
Turning to `O=C(NC1CCCCC1)N1CC2(C1)[C@H](c1ccccc1)[C@@H](CO)N2S(=O)(=O)Cc1ccccc1`, the GFP signal change (wild-type ribosome) was -0.158% (inactive), the OD600 change was -18.2% and the RFP signal change is 1.15%.
In the case of `O=C(NC1CCCC1)[C@H]1[C@H](CO)[C@H]2Cn3c(cccc3=O)[C@H]2N1C(=O)NC1CCCC1`, the GFP signal change (wild-type ribosome) is 6.01% (inactive), the OD600 change is 13.7% and the RFP signal change was -2.22%.
In the case of `CCn1c(SCC(=O)Nc2nccs2)nnc1-c1ccco1`, the GFP signal change (wild-type ribosome) was 10.8% (inactive), the OD600 change was 0.14% and the RFP signal change was 0.233%.
Regarding `Cc1ccccc1-n1nc(SCC(=O)O)sc1=S`, the GFP signal change (wild-type ribosome) was -0.028% (inactive), the OD600 change is 2.15% and the RFP signal change came out at 5.05%.
As to `CCOc1ccc(-c2nc(N)ncc2-c2ccccc2OC)c(O)c1`, the GFP signal change (wild-type ribosome) is -28.9% (active), the OD600 change was -3.55% and the RFP signal change was -5.66%.
Consider `Cc1ccc(-n2c(SCC(=O)Nc3ncc(Cl)cc3Cl)nc3ccccc32)cc1`, for which the GFP signal change (wild-type ribosome) is -23.3% (inactive), the OD600 change stood at -16.7% and the RFP signal change was determined as 11.6%.
With `Cc1ccccc1CN1C(=O)CSCC1(C)C(=O)Nc1c(C)cccc1C` (stereo not drawn), the GFP signal change (wild-type ribosome) is -3.76% (inactive), the OD600 change is 8.15% and the RFP signal change was 2.11%.
As for `COCC(=O)Nc1ccc2c(c1)[C@H]1C[C@H](CC(=O)NCc3ccccn3)O[C@H](CO)[C@H]1O2`, the GFP signal change (wild-type ribosome) was -0.801% (inactive), the OD600 change amounted to -4.21% and the RFP signal change worked out at -2.1%.
For `C[C@H](CO)N1C[C@H](C)[C@H](CN(C)Cc2ccccc2)OCCCC[C@H](C)Oc2ccc(NC(=O)CCC(F)(F)F)cc2C1=O`, the GFP signal change (wild-type ribosome) was -1.2% (inactive), the OD600 change was -5.79% and the RFP signal change came to -1.47%.
In the case of `CC(C)NC(=O)N(C)C[C@H]1Oc2ccc(N)cc2CC(=O)N(C)C[C@H]1C`, the GFP signal change (wild-type ribosome) is 1.15% (inactive), the OD600 change is 1.28% and the RFP signal change was determined as -1.08%.
Turning to `COc1cccc(OC)c1C(=O)NC(=S)NCc1ccco1`, the GFP signal change (wild-type ribosome) is 10.3% (inactive), the OD600 change came out at 5.07% and the RFP signal change is -0.715%.
As for `C/C=C/c1ccc(C2[C@H]3CNC[C@@H]2N3Cc2cccc(OC)c2)cc1` (stereo partly drawn), the GFP signal change (wild-type ribosome) was -0.328% (inactive) and 2.3% (inactive); the OD600 change was 8.38% and 9.5%; the RFP signal change was 6.71% and 2.48%.
Turning to `CCNC(=O)Nc1ccc2c(c1)C(=O)N(C)[C@@H]1CC[C@@H](CC(=O)NCCOC)O[C@@H]1CO2`, the GFP signal change (wild-type ribosome) was 4.01% (inactive), the OD600 change was 1.31% and the RFP signal change is -0.262%.
In the case of `COCC(=O)N1CCCCN2[C@H](C1)[C@@H](c1ccc(-c3ccccc3)cc1)[C@@H]2CO`, the GFP signal change (wild-type ribosome) was 2.96% (inactive), the OD600 change came to -5.68% and the RFP signal change was found to be 0.005%.
Regarding `Cc1ccccc1-c1cc(C(=O)NCc2cccs2)n(CC2CC(c3cccnc3)=NO2)n1` (stereo not drawn), the GFP signal change (wild-type ribosome) was -17.6% (active), the OD600 change was -10.9% and the RFP signal change was 5.68%.
Turning to `COC(=O)CSc1nnc(NC(=O)CCc2ccccc2)s1`, the GFP signal change (wild-type ribosome) is 7.96% (inactive), the OD600 change amounted to 5.71% and the RFP signal change is -0.746%.
Regarding `O=C(Cc1ccccc1)N1N=C(c2ccncc2)CC1(O)C(F)(F)F` (stereo not drawn), the GFP signal change (wild-type ribosome) was 7.85% (inactive), the OD600 change turned out to be -1.11% and the RFP signal change came to 2.05%.
For the compound `CCC(=O)Nc1ccc2c(c1)C(=O)N(C)[C@H]1CC[C@H](CC(=O)NCC3CCCCC3)O[C@H]1CO2`, the GFP signal change (wild-type ribosome) was -0.704% (inactive), the OD600 change was -0.374% and the RFP signal change was -0.863%.
As for `Cc1cc(C)n2nc(SCC(=O)NC(=O)NCc3ccco3)nc2n1`, the GFP signal change (wild-type ribosome) is 24.5% (inactive), the OD600 change is 11.7% and the RFP signal change is -0.644%.
For `C[C@@H]1CN([C@@H](C)CO)S(=O)(=O)c2ccc(-c3ccc(F)cc3)cc2O[C@H]1CN(C)C(=O)c1ccccc1F` the same measures were -8.04% (inactive), -21% and -3.3%.
With `COc1ccc([C@@H]2C/C=C\C[C@@H](c3ccc4c(c3)OCO4)NC(=O)CCC(=O)N2)c(OC)c1`, the GFP signal change (wild-type ribosome) is -4.75% (inactive), the OD600 change is -1.11% and the RFP signal change was 0.958%.
For `Cc1ccc(CNC(=O)Cc2cn(C)c3ccccc23)cc1` the same measures were -9.46% (inactive), -8.64% and 3.4%.

The values are drawn from PubChem BioAssay AID720706 (Broad Institute, 2013).
